The values that follow come from PubChem BioAssay (EPA / NIEHS).

Activity calls are given as the source filed them. How the source made its calls: active means hit-call score of the fitted dose curve at least 0.9, where 1 is the maximum; inactive means score below 0.9.

Sequence of Bile acid receptor (Homo sapiens) (Q96RI1 whole entry, looked up): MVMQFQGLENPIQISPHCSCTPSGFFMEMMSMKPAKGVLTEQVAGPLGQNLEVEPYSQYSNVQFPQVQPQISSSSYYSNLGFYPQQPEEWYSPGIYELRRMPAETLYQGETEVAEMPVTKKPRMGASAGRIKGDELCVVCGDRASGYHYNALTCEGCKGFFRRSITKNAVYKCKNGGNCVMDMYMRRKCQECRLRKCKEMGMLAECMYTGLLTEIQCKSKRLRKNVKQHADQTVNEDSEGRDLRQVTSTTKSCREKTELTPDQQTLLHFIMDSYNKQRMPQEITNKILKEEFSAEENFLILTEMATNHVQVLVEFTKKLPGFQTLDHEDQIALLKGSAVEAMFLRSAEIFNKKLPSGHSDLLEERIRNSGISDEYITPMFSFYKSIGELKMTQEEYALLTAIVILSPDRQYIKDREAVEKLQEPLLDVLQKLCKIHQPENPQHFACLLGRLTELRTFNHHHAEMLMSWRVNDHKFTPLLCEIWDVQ

In this assay the target is Bile acid receptor (Homo sapiens) (UniProt Q96RI1). Kind of assay: ATG_IR1_CIS: Attagene CIS-FACTORIAL HepG2 Assay for human Nuclear Receptor Subfamily 1 Group H Member 4 (NR1H4), IR1 submotif (AID 2282946). Conditions: IR1 reporter transcription, actives raise or lower the signal. How it is done:
ATG_CIS is a cell-based, multiplexed-readout assay that uses HepG2, a human liver cell line, with measurements taken at 24 hours after chemical dosing in a 24-well plate.ATG_IR1_CIS is one of 52 assay component(s) measured or calculated from the ATG_CIS assay. It is designed to make measurements of mRNA induction, a form of inducible reporter, as detected with fluorescence intensity signals by Reverse transcription polymerase chain reaction (RT-PCR) and Capillary electrophoresis technology.Data from the assay component ATG_IR1_CIS was analyzed into 1 assay endpoint. This assay endpoint, ATG_IR1_CIS, was analyzed with bidirectional fitting relative to DMSO as the negative control and baseline of activity. Using a type of inducible reporter, measures of mRNA for gain or loss-of-signal activity can be used to understand the reporter gene at the transcription factor-level as they relate to the gene NR1H4. Furthermore, this assay endpoint can be referred to as a primary readout, because this assay has produced multiple assay endpoints where this one serves a reporter gene function. To generalize the intended target to other relatable targets, this assay endpoint is annotated to the nuclear receptor intended target family, where the subfamily is non-steroidal.
Human liver HepG2 cells are transiently transfected with multiple reporter transcription units (MRTUs) in 6-well plates using FuGene 6 reagent (Roche; 3 ml FuGene/1 mg DNA). The MRTU constructs are regulated by a cis-regulating element (promoter). […] A major difference between the CIS and TRANS system is that in CIS activities of endogenous TFs are measured, whereas the TRANS assay evaluates changes in activities of exogenous, chimeric NR-Gal4 proteins. […] At the end of 24 hour incubation, total RNA was isolated using TriZol reagent (Invitrogen). The isolated RNA is then reverse-transcribed using oligo(dT) primer and Mo-MLV reverse transcriptase (Invitrogen) with DNAse I (Ambion) treatment for 30 min. The one-tenth of the produced cDNA was amplified by PCR using Taq DNA polymerase (Invitrogen) and two reporter sequence-specific primers. The PCR products were fluorescently labeled by primer extension with 6-arboxyfluorescein (6-FAM) 5'-labeled reporter sequence-specific primer (2 min at 95 C, 20 s at 68 C and 10 min at 72 C) and these products were digested with 5U of HpaI (New England Biolabs) for 2h at 37 C. The fragments were purified using Qiaquick PCR columns (Qiagen), analyzed on an ABI 3130xL genetic analyzer (Applied Biosystems) with peak positions identified by using a set of X-rhodamine (ROX)-labeled MapMarker1000 molecular weight standards (BioVentures). The raw capillary electrophoresis data was processed using Attagraph software (Attagene).
`CN(C)CCOc1ccc(/C(=C(/CCCl)c2ccccc2)c2ccccc2)cc1`: the outcome was inactive. `Cc1cc(C)nc(NS(=O)(=O)c2ccc(N)cc2)n1`: the compound was called inactive. In the case of `[Cl][Au]([Cl])[Cl]` it was “inactive”; in that of `COC(=O)Nc1ccc(Cl)c(Cl)c1`, “inactive”.

Turning to `COc1cc(CCC(C)=O)ccc1O`, the call was inactive. In the case of `Oc1ccc2cc(SSc3ccc4cc(O)ccc4c3)ccc2c1` it was “inactive”; in that of `CC(=O)O[C@H]1C[C@@H]2CC[C@@]1(C)C2(C)C`, “inactive”. In the case of `OCC#CCO` it was “inactive”.

Regarding `CC(C=O)Cc1ccc(C(C)(C)C)cc1` (stereo not given), the call was inactive. The entry for `CCCCCCC(=O)c1ccccc1` is “inactive”; for `O=C1OC(=O)c2c(Cl)c(Cl)c(Cl)c(Cl)c21` it is “inactive”; for `C=C(CC(=O)O)C(=O)O` it is “inactive”. As to `COc1ccc(CCN2CCC(Nc3nc4ccccc4n3Cc3ccc(F)cc3)CC2)cc1`, the call was inactive. In the case of `Cc1c(OCC(F)(F)F)ccnc1CS(=O)c1nc2ccccc2[nH]1` (stereo not given), the result was inactive.

As to `O=CCc1ccccc1`, the outcome was inactive.

For the compound `CCOC(=O)c1ccc(N)cc1`, the result was inactive. The entry for `Cc1ccc(N)c(S(=O)(=O)O)c1` is “inactive”; for `c1ccc2cc(Nc3ccc(Nc4ccc5ccccc5c4)cc3)ccc2c1` it is “inactive”. As to `CC(C)(C)CC(C)(C)c1ccc(OCCOCC[N+](C)(C)Cc2ccccc2)cc1`, the call was inactive. The entry for `CCOc1ccc(NC(=O)CC(C)O)cc1` (stereo not given) is “inactive”. The entry for `C[C@H]1C[C@@H](O)CC(C)(C)C1` is “inactive”; for `COS(=O)(=O)O` it is “inactive”; for `Nc1ccc2cc(S(=O)(=O)O)cc(O)c2c1N=Nc1ccccc1C(F)(F)F` it is “inactive”. In the case of `CC(=O)c1c(C)c([N+](=O)[O-])c(C(C)(C)C)c([N+](=O)[O-])c1C` it was “inactive”.

As to `OCCCCC(O)CO` (stereo not given), the compound was classed as inactive. As for `FC(F)(F)COCC(F)(F)F`, the result was inactive. The entry for `C#CC(C)N(C)C(=O)Nc1ccc(Cl)cc1` (stereo not given) is “inactive”.

For `CCCCCCCC(=O)OCCCCCC`, the call was inactive.

Regarding `CCCCCCOCCOCCO`, the compound was called inactive. For the compound `OCCOCCN1CCN(C2=Nc3ccccc3Sc3ccccc32)CC1`, the result was inactive. The entry for `COC(=O)c1ccc([N+](=O)[O-])cc1` is “inactive”; for `C=CC(C)(O)CCC=C(C)C` (stereo not given) it is “inactive”; for `C[C@H](CCC(=O)NCC(=O)O)[C@H]1CC[C@H]2[C@@H]3[C@H](O)C[C@@H]4C[C@H](O)CC[C@]4(C)[C@H]3C[C@H](O)[C@]12C` it is “inactive”. As for `CCCCC(CC)C(=O)OC(C)C` (stereo not given), the outcome was inactive.

As to `CC(=O)c1ccccn1`, the call was inactive. As for `CCCCCCC(O)CCCCCCCCCCC(=O)O` (stereo not given), the result was inactive. In the case of `CCC1CCCCC1` it was “inactive”. In the case of `CCCCCCCCCCCC(=O)OC[C@@H](O)[C@H]1OC[C@H](O)[C@H]1O` it was “inactive”. In the case of `CCCC(O)C(O)CO` (stereo not given) it was “inactive”; in that of `COCCc1ccc(OCC(O)CNC(C)C)cc1` (stereo not given), “inactive”.
